# In PubChem BioAssay (NCI):
# About 83,000 compounds went through this panel and 20% of them were active in at least one assay; those are over-represented in the sample as a whole.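 Negative percent growth values reflect cell death: -40 means 40% of the cells present at the start died, and -100 means all died.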 Activity calls are given as the source filed them. The calls were made as follows: active = growth percent below 10; inactive = the rest.
# System: PC-3 prostate
# Test: NCI-60 one-dose screen, 48 h (100 = growth as untreated, 0 = no growth, -100 = all killed)
# Details: 10 µM unless noted
row,SMILES,growth
1,CN(C)CCN1C(=O)c2cccc3c(-c4ccc(-c5nc6c7ccccc7c7ccccc7c6[nH]5)cc4)ccc(c23)C1=O,87.9% (inactive)
2,O=C(Nc1ccc(N2CCCCC2)c(Cl)c1)c1ccc(Br)o1,58% (inactive)
3,COc1ccc(OC)c(Nc2nc3nonc3nc2Nc2cccc(Br)c2)c1,1.15% (active)
4,O=C(NCCN1CCC(O)CC1)c1cc2c(o1)C(=O)c1ccccc1C2=O,-28.4% (active)
5,COc1cc(/C=C/C(=O)c2cccc(-n3cc(-c4ccccc4)[nH]c3=O)c2)cc(OC)c1OC,7.64% (active)
6,Fc1ccc(Nc2nc(Nc3ccc(-c4nc5ccccc5[nH]4)cc3)c3cn[nH]c3n2)cc1,76.6% (inactive)
7,COc1ccc(-c2nc3sc4c(c3c(=O)[nH]2)CCCC4)c2ccccc12,11.7% (inactive)
8,O=[N+]([O-])c1ccccc1C(O)Cc1ccc2ccccc2n1 (centres undefined),95.5% (inactive)
9,N#Cc1c(NC(=O)c2ccccc2I)sc2c1CCCC2,47.1% (inactive)
10,NC(=O)c1c(NC(=O)c2ccc(C(F)(F)F)cc2Cl)sc2c1CCC(=O)C2,-68.8% (active)
11,COc1cc(CNC(=O)/C=C/C=C/c2ccc3c(c2)OCO3)ccc1OCc1cn(-c2ccc(Cl)c(Cl)c2)nn1,-11% (active)
12,CSc1ccc(Cl)c(C(=O)Nc2sccc2C(N)=O)c1,83.8% (inactive)
13,COc1cc(-c2cccc([N+](=O)[O-])c2)c(-c2nc(-c3ccccc3)c(-c3ccccc3)n2C2CC2)cc1OC,24% (inactive)
14,O=C(/C=C/C12c3ccccc3C(c3ccccc31)C1C(=O)NC(=O)C12)c1ccc(Cl)cc1 (centres undefined),21.7% (inactive)
